Rows were chosen to be rich in hits. Some 10% of all compounds tested hit in one or more screens of this group.
VP16 counter: VP16 counterscreen qHTS for inhibitors of ROR gamma transcriptional activity; Drosophila S2 Gal4-VP16 UAS-luciferase, luminescence, 20 h; hit rate 3.5% among 310,000; Potency, µM (series often up to 53.6 µM), actives largely listed as inhibitors;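 further: Gal4-VP16 expression switched on by copper sulfate through the metallothionein promoter; nearly all actives have a fitted effect of over 50% in size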
MCF10A rereplic: A quantitative high throughput screen for small molecules that induce DNA re-replication in MCF 10a normal breast cells; MCF 10A DNA re-replication, Hoechst nuclear intensity, 48 h; Potency, µM (highest dose often 46.1 µM), most hits filed as activators; hit rate 2.9% among 350,000; AID 624296, 2012; further: nearly all actives have a fitted effect of over 50% in size
SW480 rerep: A quantitative high throughput screen for small molecules that induce DNA re-replication in SW480 colon adenocarcinoma cells. hit rate 1.8% among 340,000. AID 624297, 2012. Potency, µM (series often up to 46.1 µM), most hits filed as activators. SW480 DNA re-replication, Hoechst DNA content imaging, 48 h; further: nearly all actives have a fitted effect of over 55% in size
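Quantitative HTS format with DMSO vehicle controls; 48 hr drug incubation at 37 C, then 40 min Hoechst staining and scanning imager measurement at 405 nm excitation.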
ELG1 repair inh: qHTS screen for small molecules that inhibit ELG1-dependent DNA repair in human embryonic kidney (HEK293T) cells expressing luciferase-tagged ELG1. AID 504467, 2011. HEK293T ELG1-luciferase reporter, luminescence, 16 h; DNA damage induced by 5-fluorouridine. hit rate 2.3% among 330,000. Potency, µM (titrated, usually from 46.1 µM), most hits filed as inhibitors; further: nearly all actives have a fitted effect of over 55% in size
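In this reporter screen, reduction of luminescence relative to DMSO vehicle indicated activity. Compounds and 5-fluorouridine were added together to 2,000 cells per well, incubated for 16 hr at 37 °C, then developed with ONE-Glo.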
RORg inh: qHTS for inhibitors of ROR gamma transcriptional activity; hit rate 5.4% among 310,000; Nuclear receptor ROR-gamma (Mus musculus), P51450; Drosophila S2 Gal4-RORgamma UAS-luciferase reporter, 20 h; Potency, µM (highest dose often 53.6 µM), usual class: inhibitors; further: nearly all actives have a fitted effect of over 60% in size
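Luciferase reporter read in Schneider cells carrying Gal4-RORγ (mouse) and UAS-Photinus luciferase; cells given compound 1 h before 700 uM copper sulfate induction, then incubated 20 h at ambient temperature.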
Hits are given with their value; 0 = inactive; ? = inconclusive; - = not tested or not shown; [ ] = another dose, or the depositor's remark. The call rests on the fitted dose curve; in most records, active means well fitted curve in the direction sought with a large enough effect; inconclusive means small, poorly fitted or top-dose-only effect, or another doubt; inactive means no such curve, though single readings can be large; an effect the other way counts as inactive or inconclusive.

SMILES	VP16 counter	MCF10A rereplic	SW480 rerep	ELG1 repair inh	RORg inh
Oc1ccc(/C=N/N2CCN(C3c4ccccc4-c4ccccc43)CC2)c(O)c1	0	6.5µM	?	0	0
CCC(=O)Nc1ccc(C(=O)N/N=C/c2c(C)[nH]c3ccccc23)cc1	0	0[9.22 µM]	0	0	0
CC/C(=N\NC(=O)CNC(=O)/C=C/c1ccc(OC)cc1)c1ccccc1	0	0	0	0	0
CC#CC[N+](C)(C)CCCCCCCC	0	0	0	?	0
CC(C)C(NS(=O)(=O)c1ccccc1)C(=O)N1CCCCCC1 (stereo unspecified)	0	?	0	0	0
COc1ccc(CN(C(=O)c2cccs2)C(C(=O)NC2CCCCC2)c2ccc3ncccc3c2)cc1 (stereo unspecified)	0	0	0	?	35µM
O=C(O)c1ccc2c(c1)C(=O)N([C@@H](Cc1ccc(O)cc1)C(=O)O)C2=O	6.3µM	-	-	-	2µM
COc1ccc(OC)c(-n2c(N)c(C(=O)NCC3CCCO3)c3nc4ccccc4nc32)c1 (stereo unspecified)	0	8.2µM	16µM	16µM	0
COc1ccc(/C=N/NC(=O)c2cccnc2)cc1COc1ccc([N+](=O)[O-])cc1	0	?	?	0	0
CCN1CCN(CCc2nc3cc(NC(=O)COc4ccc(Cl)cc4)ccc3n2C)CC1	0	0	0	0	0
COc1ccc(S(=O)(=O)NC(C)C(=O)NCC2CCCO2)cc1OC (stereo unspecified)	0	0	0	0	0
O=C1c2ccccc2-c2cccnc21	?	0	0	0	?
Cc1ccc(C(=O)CC(=O)c2ccccc2)cc1	?	0	0	?	11µM
COC(=O)c1ccc(C)c(NC(=O)Cc2coc3cc(OC)ccc23)c1	0	0	0	?	0
COc1cc(/C=C/C(=O)c2ccc(NS(=O)(=O)c3ccc(C)cc3)cc2)ccc1OC(F)F	?	23.1µM	?	?	?
Cc1ccc(-n2c(NN)nc3ccccc3c2=O)c(C)c1	20µM	0	0	0	?
O=C1NC(=S)N/C1=C/c1cc([N+](=O)[O-])ccc1O	0	0	10µM	0	0
Cn1ncc2c(O/N=C(\N)c3ccc(C(C)(C)C)cc3)ncnc21	?	18µM	9.2µM	?	0
Cc1ccc(NNC(=O)C(=O)N2CCCCC2)cc1	0	6.5µM	0	0	?
Cc1cccc(CN2C(=O)[C@H]3Cc4c([nH]c5ccccc45)C(C)(C)N3C2=O)c1	-	16.4µM	?	-	-
O=c1c(Br)c(Br)cnn1-c1ccccc1	5.01µM	?	0	?	3.16µM
Cc1ccccc1NCC(=O)N/N=C/c1c(C)c(C(=O)c2ccc(Cl)cc2)n2ccccc12	0	?	-	?	0
Cc1cccc(NC(=O)Nc2ccc(C#N)cc2)n1	0	15µM	?	0	0
CN(C)c1ccc(/C=N/N=C(N)N)cc1[N+](=O)[O-]	0	0	0	0	0
C[C@@H](CN(C)C)CN1c2ccccc2CCc2ccccc21	0	0	0	-	0[2.98 µM]
SMILES	VP16 counter	MCF10A rereplic	SW480 rerep	ELG1 repair inh	RORg inh
Cc1[nH]c(C)c(S(=O)(=O)N2CCN(c3ccccc3F)CC2)c1C(=O)N1CCCCC1	0	0	0	0	0
O=C(Nc1cc(C(F)(F)F)ccc1-n1cncn1)c1ccc([N+](=O)[O-])o1	-	?	9.2µM	?	-
CN(c1ccc(C(=O)Nc2nccs2)cc1)S(=O)(=O)c1ccccc1	0[0.365 µM]	0	0	0	2.8µM
C/C(=N\NC(=O)CSCc1ccc([N+](=O)[O-])cc1)c1ccccc1O	2µM	0	?	?	0.32µM
O=C(NCc1ccccn1)C1CC(c2ccccc2O)=NO1 (stereo unspecified)	0	0	0	0	0
CCCCn1c(CN(Cc2ccccc2)Cc2ccccc2)nc2c1c(=O)n(C)c(=O)n2C	-	?	0[9.22 µM]	-	-
